According to ChEMBL document CHEMBL3988442, “University of Dundee, Small-Polar-MMV Screening Library” (2021):
Out of some 48,000 compounds screened, about 13,000 (27%) showed an effect of 50% or more. The list shows a part of the results.

tested on: Wolbachia pipientis; experiment: Anti-Wolbachia Cell-Based Screen; format: functional; design: scale not given: in the data most compounds retested in dose-response had high values; settings: 5 µM

Compared with `Cc1ccc(-c2cc(CNC(=O)N3CCOC(C)C3)on2)cc1` (stereo unspecified), `Cc1ccc(-c2cc(CNC(=O)N3CCC(CO)CC3)on2)cc1` is higher in “Percent Effect” value: -4.045% for the first, 6.064% for the second.

Compared with `CCCNC(=O)C1(Cc2cc(-c3ccccc3)no2)CCN(C(C)=O)C1` (stereo unspecified), `CCNC(=O)C1(Cc2cc(-c3ccccc3)no2)CCCN(C(C)=O)C1` (stereo unspecified) is higher in “Percent Effect” value: 76.91% for the first, 105.3% for the second.

First: CCNC(=O)C1(Cc2cc(-c3ccc(C)cc3)no2)CCCN(C)C1 (stereo unspecified)
Second: CCNC(=O)C1(Cc2cc(-c3ccccc3)no2)CCCN(C)C1 (stereo unspecified)
The “Percent Effect” value of the first is higher: 151.7% for the first, 76.81% for the second.

Going from `CCNC(=O)C1(Cc2cc(-c3ccccc3)no2)CCCN(C(C)C)C1` (stereo unspecified) to `CCNC(=O)CNS(=O)(=O)Cc1cc(-c2ccccc2)no1`, the “Percent Effect” value falls from 86.79% to -10.1%.

First: Cc1cnn(CCNCc2cc(-c3ccccc3)no2)c1
Second: CN(C)C(=O)NCC(=O)N(C)Cc1cc(-c2ccccc2)no1
The “Percent Effect” value of the first is higher: 2.44% for the first, 2.31% for the second.

Compared with `CC(NC(N)=O)C(=O)N(C)CCCc1cc(-c2ccccc2)no1` (stereo unspecified), `COc1cc(C)sc1C(=O)NCCC(=O)N(C)Cc1ccccc1` is lower in “Percent Effect” value: -0.2623% for the first, -13.22% for the second.

First: CNC(=O)CC1CCN(Cc2nc(-c3ccc(SC)cc3)oc2C)CC1
Second: Cc1ccc(-c2ncc(C(=O)N3CCCN4CCC[C@H]4C3)c(O)n2)cc1
The “Percent Effect” value of the first is lower: -19.45% for the first, -8.702% for the second.

Compared with `O=C(O)C(F)(F)F.O=C([C@H]1C[C@H]2OCC[C@H]2N(Cc2ccco2)C1)N1CCCO1`, `O=C(NCc1ccco1)[C@@]12CCO[C@@H]1CCN(C1CCC1)C2.O=C(O)C(F)(F)F` is lower in “Percent Effect” value: 11.53% for the first, -7.517% for the second.

Going from `COc1ccc(CN2C[C@@H](CN(C)C)[C@@H](CO)C2)c(Cl)c1OC` to `CN(C)CCN(Cc1ccc(Cl)cc1)C(=O)c1cc[nH]n1`, the “Percent Effect” value rises from -2.231% to 3.118%.

Compared with `c1cc2c(cc1C[C@@H]1CC[C@H](CN3CCCOCC3)O1)OCO2`, `N#Cc1c(C2CCOC2)cc(-c2ccc(N3CCCCC3)cc2)nc1N` (stereo unspecified) is lower in “Percent Effect” value: 5.044% for the first, 2.752% for the second.

Going from `Cc1cc(C)cc(C2(C(=O)NC(C)Cn3ccnc3)CC2)c1` (stereo unspecified) to `CC(=O)N1CCCc2cc(Nc3nccn(C)c3=O)ccc21`, the “Percent Effect” value rises from -3.779% to 8.205%.

Going from `COc1ccc(OC)c(C(C)Nc2nc3c(C)nn(C)c3c(=O)n2C)c1` (stereo unspecified) to `COc1ccc(N2CCN(C(=O)COc3nccc(C)n3)CC2)cc1`, the “Percent Effect” value rises from -10.12% to 79.4%.

First: CC(C)C(=O)N1CCN(CCOc2cccc(C#N)c2)CC1
Second: CC1CN(C(=O)NCc2cccc(C#N)c2)CCN1CC(F)(F)F (stereo unspecified)
The “Percent Effect” value of the first is higher: 22.03% for the first, -8.516% for the second.

First: Cc1cc(NCC(=O)N(C)Cc2cccs2)c(C(N)=O)cc1F
Second: CCc1nc(CN(C)Cc2nnc(-c3cccs3)o2)cs1
The “Percent Effect” value of the first is higher: 8.297% for the first, -11.05% for the second.

Compared with `CC(C)N1CCCC(C(=O)NC(C)(C)c2nnc(N)s2)C1` (stereo unspecified), `CC(=O)N1CCCC(c2ccc3sc(N)nc3n2)C1` (stereo unspecified) is higher in “Percent Effect” value: -13.81% for the first, 125% for the second.

Compared with `Cn1cc(-c2c(C#N)c(N)nc3c2CCc2[nH]ccc2-3)cn1`, `COc1ncc(-c2c(C#N)c(N)nc3c2CCc2[nH]ccc2-3)cn1` is lower in “Percent Effect” value: 4.236% for the first, -13.65% for the second.

First: CCC(C)Sc1ncc(-c2c(C#N)c(N)nc3c2COCC3)cn1 (stereo unspecified)
Second: CCOc1ccc(-c2c(C#N)c(N)nc3c2COCC3)cn1
The “Percent Effect” value of the first is lower: 95.02% for the first, 106.3% for the second.

Compared with `CCOc1ccc(NC2CCN(C3CC3)C2=O)cn1` (stereo unspecified), `CCOc1ccc(NC(=O)NC2CCc3[nH]ncc3C2)cn1` (stereo unspecified) is lower in “Percent Effect” value: -7.266% for the first, -9.557% for the second.

Going from `COCCc1ncc(-c2c(C#N)c(N)nc3c2CCc2[nH]ccc2-3)cn1` to `N#Cc1c(N)nc2c(c1-c1cnc(N3CCCC3)nc1)COCC2`, the “Percent Effect” value rises from -13.87% to 84.51%.

First: CC(C)n1cc(-c2c(C#N)c(N)nc3c2COCC3)cn1
Second: Cc1cc(-c2c(C)c(-c3cnn(C)c3)nc(N)c2C#N)oc1C
The “Percent Effect” value of the first is higher: 109.6% for the first, 17.25% for the second.

First: CC(C)=CCC/C(C)=C/CN1CCN(C)C2(CCNC(=O)CC2)C1 (stereo unspecified)
Second: CC(=O)N1CCC2(CC1)CN(C)CC[C@H]2C(F)(F)F.Cl
The “Percent Effect” value of the first is higher: 14.94% for the first, -1.973% for the second.

First: Cc1ccc(CN2CCc3[nH]nc(C(=O)N4CCNC(=O)C4)c3C2)s1.O=C(O)C(F)(F)F
Second: Cc1cnc(CNC(=O)[C@@]23CCO[C@@H]2CCNC3)cn1.O=C(O)C(F)(F)F
The “Percent Effect” value of the first is lower: -6.156% for the first, 84.34% for the second.

Going from `COCC1CCN(C(=O)c2cccc(S(=O)(=O)NC3CCCC3)c2)C1` (stereo unspecified) to `O=C(c1cnc(C2CC2)nc1)N1CCCC(c2nccs2)C1` (stereo unspecified), the “Percent Effect” value rises from 8.028% to 70.5%.

Going from `CC(C)CCN1CN=C(NS(=O)(=O)c2ccc(F)cc2)NC1` to `NC(=O)CCN1C(=O)CC(Cc2ccc(F)cc2)C1=O` (stereo unspecified), the “Percent Effect” value falls from 13.74% to 3.459%.

First: Clc1ccc(C2(NCc3noc(C4CC4)n3)CCCC2)cc1
Second: CNc1ccnc(N2CCC(c3nnc(CN4CCCC4)n3C)CC2)n1
The “Percent Effect” value of the first is higher: 6.408% for the first, 5.752% for the second.

First: CNC(=O)Cc1ccccc1NC(=O)N[C@H]1c2ccccc2C[C@H]1O
Second: CN(C)C(=O)c1ccccc1NC(=O)N[C@@H]1c2ccccc2C[C@@H]1O
The “Percent Effect” value of the first is higher: 73.79% for the first, -11.76% for the second.

Going from `CS(=O)(=O)c1ccccc1NC(=O)N[C@@H]1c2ccccc2C[C@@H]1O` to `O[C@H]1[C@H](n2cc(-c3cncnc3)nn2)c2ccccc2C12CCNCC2`, the “Percent Effect” value falls from 6.839% to -31.96%.

Going from `CCn1cc(N2Cc3nc(N)ncc3C2=O)cn1` to `CCn1cc(C(=O)N2CCCC(c3nccs3)C2)cn1` (stereo unspecified), the “Percent Effect” value rises from 3.471% to 107.1%.

Going from `NC(=O)CN1C(=O)CO[C@H]2CN(Cc3ccc(C(F)(F)F)cc3)C[C@H]21` to `COCCNC(=O)[C@@]12CCO[C@@H]1CCN(Cc1scnc1C)C2.O=C(O)C(F)(F)F`, the “Percent Effect” value rises from -2.639% to 6.926%.

Compared with `Cl.FC(F)Oc1ccc(CNCc2cc(Cl)c3c(c2)OCO3)cc1`, `CN(Cc1ccc(Cl)cc1)S(=O)(=O)N(C)Cc1cnn(C)c1` is higher in “Percent Effect” value: -3.122% for the first, -1.179% for the second.

First: COCCc1noc(CN(C)c2nccc(C)n2)n1
Second: COCCc1noc(CN(C)c2nc(C)cc(C)n2)n1
The “Percent Effect” value of the first is lower: 10.01% for the first, 101% for the second.

Going from `COCCc1noc(CN(C)C2CCCN(c3ccc(C)nn3)C2)n1` (stereo unspecified) to `COCCc1noc(CN(C)c2nc(C)nc(C)c2C)n1`, the “Percent Effect” value rises from -2.157% to 89.33%.

Compared with `COCCc1noc(CN2C(=O)OC[C@@H]2C(C)C)n1`, `Cc1noc(COCC(=O)N2CCCC(c3nccs3)C2)n1` (stereo unspecified) is higher in “Percent Effect” value: -4.227% for the first, -1.591% for the second.

First: CC(C)N[C@@H]1CO[C@H](CNC(=O)c2ccccc2)[C@H]1O
Second: Cl.NC(CC1CCCC1)c1ccccc1 (stereo unspecified)
The “Percent Effect” value of the first is lower: -5.064% for the first, -1.351% for the second.

First: O=C(NCc1ccco1)N1CCC(n2cc(-c3ccccn3)nn2)CC1
Second: CNc1cncc(C2CCCN2Cc2ccccn2)n1 (stereo unspecified)
The “Percent Effect” value of the first is higher: 27.21% for the first, -6.614% for the second.

Compared with `O=C(c1cncnc1)N1CCCC(c2nccs2)C1` (stereo unspecified), `O=C(c1cnc(O)c(Cl)c1)N1CCCC(c2nccs2)C1` (stereo unspecified) is lower in “Percent Effect” value: 117.1% for the first, 105% for the second.

First: Cc1csc(C2CCCN(C(=O)c3cnc4n[nH]c(C)c4c3)C2)n1 (stereo unspecified)
Second: Cc1nc(C2CCCN(C(=O)c3csc(C)n3)C2)no1 (stereo unspecified)
The “Percent Effect” value of the first is higher: -1.582% for the first, -14.77% for the second.

First: O=C(c1cnc(C2CC2)nc1)N1CCC(N2CCC(O)CC2)CC1
Second: Cc1cnc(CNC(=O)[C@@]23CCO[C@@H]2CCN(C2CCCC2)C3)cn1.O=C(O)C(F)(F)F
The “Percent Effect” value of the first is lower: -12.63% for the first, 116.3% for the second.

Compared with `O=C(CN1CCCNC1=O)N1CCCC(c2nccs2)C1` (stereo unspecified), `Cc1ccnc(OCC(=O)N2CCCC2)n1` is higher in “Percent Effect” value: -4.052% for the first, 98.39% for the second.

First: CC(C)Oc1ncc(C(=O)N2CCCC(C(=O)O)C2)cc1Cl (stereo unspecified)
Second: Cc1ccc2oc(C(=O)N3CCCC(c4noc(C)n4)C3)cc2n1 (stereo unspecified)
The “Percent Effect” value of the first is lower: -16.5% for the first, -6.015% for the second.

Going from `O=C(Nc1cnccn1)[C@@H]1COC[C@H]2CN(c3ncc(F)cn3)C[C@H]21` to `Cc1ccnc(OCC(=O)N2CCN(c3ncccn3)CC2)n1`, the “Percent Effect” value rises from -14.05% to 1.434%.

First: CCCN1CCC(N2CCN(c3cc(C)nc(C)c3)CC2)CC1
Second: Cc1ccc(N2CCN(C(=O)COc3nccc(C)n3)CC2)nn1
The “Percent Effect” value of the first is higher: -11.77% for the first, -17.48% for the second.

Compared with `Cc1cc(C(=O)NC2CCN(c3ncccc3C#N)CC2)on1`, `Cc1ccc(N2CCN(C(=O)COc3ncccn3)CC2)nn1` is lower in “Percent Effect” value: 2.44% for the first, -4.899% for the second.

Compared with `Cc1nc(C(=O)N2CCCC(c3ccc4sc(N)nc4n3)C2)co1` (stereo unspecified), `CNc1cncc(C2CCCN2Cc2cccc(C)n2)n1` (stereo unspecified) is lower in “Percent Effect” value: 130.6% for the first, 107% for the second.

First: CNC(=O)C(C)(C)N1CCC[C@H]1C(=O)NCC(C)C.Cl
Second: Cc1ccnc(OCC(=O)N2CCC(C(N)=O)CC2)n1
The “Percent Effect” value of the first is higher: 3.09% for the first, -0.2918% for the second.

Going from `O=C1[C@H]2CC[C@H](CN(S(=O)(=O)c3ccccc3)C2)N1Cc1cscn1` to `Cc1nccc(CNS(=O)(=O)N2CCCC2c2ccc(C)o2)n1` (stereo unspecified), the “Percent Effect” value falls from 20.83% to -6.689%.

Going from `CN(C)CCOc1cc(NC(=O)COCC(F)(F)F)ccn1` to `CCc1ccccc1OCC(=O)Nc1ccnc(OCCN(C)C)c1`, the “Percent Effect” value rises from 0.1628% to 4.07%.

Going from `CNc1cncc(C2CCCN2Cc2ccnc(C)n2)n1` (stereo unspecified) to `CNc1cncc(C2CCCN2Cc2ccnc(N3CCCC3)n2)n1` (stereo unspecified), the “Percent Effect” value rises from 94.65% to 113.8%.

Compared with `CNc1cncc(C2CCCN2Cc2ccn(C)n2)n1` (stereo unspecified), `COc1ccnc(N2CCN(Cc3ncc(C(C)(C)C)o3)CC2)n1` is lower in “Percent Effect” value: 90.43% for the first, 7.68% for the second.

First: Cn1ccnc(Nc2ccc3c(c2)CCN3C(=O)c2ccoc2)c1=O
Second: Cn1ccnc(Nc2ccc3c(c2)CCN3C(=O)c2cccnc2)c1=O
The “Percent Effect” value of the first is higher: 61.04% for the first, -3.992% for the second.

With `CCCN(C(=O)COCC)c1cccc(C)c1` the “Percent Effect” value was -29.78%.
